# Active and inactive are the calls of the source. The calls were made as follows: active = hit-call score of the fitted dose curve at least 0.9, where 1 is the maximum; inactive = score below 0.9.
# Molecular target: Muscarinic acetylcholine receptor M3 (Homo sapiens) (UniProt P20309)
# Assay: ERF_FR_GPCR_hCHRM3: Eurofins (ERF) G Protein-Coupled Receptor (GPCR) Radioligand Binding LeadHunter Assay for human Muscarinic Acetylcholine Receptor M3 Antagonism, conducted at France lab site
# Protocol: ERF_FR_GPCR_hCHRM3 is a biochemical, single-readout assay that uses extracted gene-proteins in a cell-free assay. Measurements were taken 1 hour after chemical dosing in a 96-well plate. See M3 Human Acetylcholine (Muscarinic) GPCR Binding (Antagonist Radioligand) Assay, Cerep.ERF_FR_GPCR_hCHRM3 is an assay component calculated from the ERF_FR_GPCR_hCHRM3 assay. It is designed to measure radioligand binding using a type of binding reporter as detected by scintillation counting with radiometry technology.Data from the assay component ERF_FR_GPCR_hCHRM3 was analyzed at the assay endpoint, ERF_FR_GPCR_hCHRM3, in the positive analysis fitting direction relative to DMSO as the negative control and baseline of activity. Using a type of binding reporter, loss-of-signal activity can be used to understand changes in binding as they relate to gene CHRM3. To generalize the intended target to other relatable targets, this assay endpoint is annotated to the gpcr intended target family, where the subfamily is acetylcholine (Muscarinic).
# Human cells are incubated for 60 minutes at room temprature with [3H]4-DAMP ligand (0.2 nM) and 4-Damp methiodide as control inhibitor.Test Sample Requirements: Minimum for 1) Screen: 60 ul of 10 mM stock -OR- 1 mg (pre-weighed) for 10 uM final testing. 2) Dose Response: 90 ul of 10 mM stock -OR- 1 mg (pre-weighed) for a top concentration at 10 uM.
# Chain of Muscarinic acetylcholine receptor M3 (Homo sapiens) (P20309 whole entry, looked up): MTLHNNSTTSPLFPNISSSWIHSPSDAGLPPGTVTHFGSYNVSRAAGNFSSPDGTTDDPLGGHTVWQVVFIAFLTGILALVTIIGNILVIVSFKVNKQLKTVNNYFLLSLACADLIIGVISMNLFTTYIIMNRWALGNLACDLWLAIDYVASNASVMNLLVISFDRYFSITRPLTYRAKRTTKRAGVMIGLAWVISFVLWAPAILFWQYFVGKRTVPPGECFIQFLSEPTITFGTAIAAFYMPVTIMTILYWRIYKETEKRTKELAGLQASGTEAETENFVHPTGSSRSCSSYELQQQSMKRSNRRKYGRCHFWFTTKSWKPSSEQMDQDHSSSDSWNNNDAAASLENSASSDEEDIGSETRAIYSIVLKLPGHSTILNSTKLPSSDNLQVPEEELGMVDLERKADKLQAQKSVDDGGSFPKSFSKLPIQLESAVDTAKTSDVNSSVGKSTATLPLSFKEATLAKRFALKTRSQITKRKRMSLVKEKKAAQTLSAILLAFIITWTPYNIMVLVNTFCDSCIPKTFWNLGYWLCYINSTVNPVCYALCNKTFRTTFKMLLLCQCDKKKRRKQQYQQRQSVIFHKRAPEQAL
row,SMILES,AC50
1,O=C(/C=C/c1ccc(O)cc1)CC(=O)/C=C/c1ccc(O)cc1,2.71 µM (active)

# — PubChem BioAssay AID2284154 (EPA ToxCast)
